# Source: PubChem
# D1 antagonist = Antagonist of Human D 1 Dopamine Receptor: qHTS; D(1A) dopamine receptor (Homo sapiens), P21728; HEK293 TREx D1 cells, calcium flux, dopamine EC80; active compounds read low; activity change, negative = inhibition, % at 10 µM; 3.2% of 360,000 active; in the data active means activity change below about -30%; further: on the % scale 0 is the no-effect control and ±100 the full control effect
# Target sequence (P21728 whole entry, looked up): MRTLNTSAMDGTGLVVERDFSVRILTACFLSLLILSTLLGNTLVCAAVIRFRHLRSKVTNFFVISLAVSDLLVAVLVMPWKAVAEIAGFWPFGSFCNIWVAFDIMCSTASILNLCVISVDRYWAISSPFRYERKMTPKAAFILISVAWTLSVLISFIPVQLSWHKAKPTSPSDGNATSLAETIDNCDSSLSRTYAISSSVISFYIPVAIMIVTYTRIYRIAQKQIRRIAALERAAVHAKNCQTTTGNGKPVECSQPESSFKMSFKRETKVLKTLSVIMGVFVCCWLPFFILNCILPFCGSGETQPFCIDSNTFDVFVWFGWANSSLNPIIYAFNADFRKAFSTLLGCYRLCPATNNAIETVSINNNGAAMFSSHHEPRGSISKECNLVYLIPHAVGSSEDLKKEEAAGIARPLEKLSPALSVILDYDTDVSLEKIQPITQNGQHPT
#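 Calcium flux readout: force-coupled, inducible Hek293 Trex D1 line, cells induced overnight at 30 C with tetracycline, dye-loaded 30–90 min at RT. Antagonism scored against EC80 dopamine challenge given 180 s after compound.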
# TRHR enhancer = qHTS for Small Molecule Agonists and Allosteric Enhancers of Human TRH Receptor: Primary Screen for Enhancers; TRHR cells, fluo-8 calcium fluorescence, EC20 TRH enhancement; enhancement, % at 2 µM; 0.66% of 360,000 active; Thyrotropin-releasing hormone receptor (Homo sapiens), P34981; in the data active means enhancement above about 30%; further: 0% is about no effect
#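 TRHR-expressing cells loaded with fluo-8 calcium dye were read kinetically (ex 480/em 530) during compound addition, then stimulated with an EC20 of TRH (10 nM final). Enhancement of the Gq-mediated intracellular calcium response was scored.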
# D1 PAM = Potentiators of Human D1 Dopamine Receptor: qHTS; 0.036% of 360,000 active; D(1A) dopamine receptor (Homo sapiens), P21728; AID 504651, 2011; HEK293 TREx D1 cells, calcium flux, dopamine EC20 potentiation; potentiation, % at 10 µM; in the data active means potentiation above about 30%; further: 0% is about no effect
# TRHR agonist = qHTS for Small Molecule Agonists and Allosteric Enhancers of Human TRH Receptor: Primary Screen for Agonists; Thyrotropin-releasing hormone receptor (Homo sapiens), P34981; TRHR cells, calcium flux fluo-8, FDSS agonist mode; activation, % at 2 µM; 0.18% of 360,000 active; AID 493084, 2011; further: 0% is about no effect
#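 Agonist-mode FDSS calcium read (Ex 480/Em 530, 1 s cycles) in 1536-well TRHR cells with fluo-8 dye, after 10-cycle baseline and 23 nL compound addition; TRH at EC20 (10 nM final) added afterwards for the enhancer phase.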
# D1 ag = Allosteric Agonists of the Human D1 Dopamine Receptor: qHTS; activation, % at 2 µM; HEK293 T-REx D1 cells, calcium flux, agonist mode; 1% of 360,000 active; further: 0% is about no effect
#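 Agonism was scored from calcium flux recorded over 180 s (1 read/s) after pintool compound addition, following a 10-cycle baseline. Cells were inducible force-coupled HEK293 TREx D1, plated overnight at 30 C and loaded with no-wash calcium dye.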
# Starred values were filed as active, the others as inactive; · = no result given. Most compounds without a hit are left out; they make up all but 4.6% or so of the library. Unless noted, no stated cut-off is given here; in the data, active means activation above about 30%; inactive means the rest.
SMILES,D1 antagonist,TRHR enhancer,D1 PAM,TRHR agonist,D1 ag
COc1ccccc1C(=O)Nc1ccncc1,6,35*,-4,0,1
COc1cc(OC)cc(C(=O)N/N=C2/SCC(=O)N2Cc2ccco2)c1,4,-4,-2,0,3
COc1ccc(NC(=O)Nc2ccc(C(=O)N3CCOCC3)cc2)cc1OC,4,-1,6,1,2
COc1ccc(CNS(=O)(=O)c2ccc3c(c2)N(C(C)=O)CC(C)S3)cc1 (stereo not given),1,-2,-4,0,11
COCC(C)NC(=O)c1cc2c(=O)n3cccc(C)c3nc2s1 (stereo not given),-21,22,0,-2,1
CC(C)OC(=O)c1c2c(n3ccccc13)C(=O)c1ccccc1C2=O,15,2,-8,75*,254*
Cc1ccc(NC(=O)Cn2nc(C)n3cccc3c2=O)c(C)c1,-5,-1,0,0,1
Cc1cccc(N2C(=O)C(O)=C(C(=O)c3cccs3)C2c2ccc(C(C)C)cc2)n1 (stereo not given),1,-4,3,2,1
COCCC(=O)N1CCC(Oc2ccc(C(=O)N(C)CCCC3CCCC3)cc2)CC1,-33*,9,-6,-1,21
COc1ccc2oc(C(=O)OCC(=O)Nc3ccc(N4CCOCC4)cc3)c(C)c2c1,-31*,2,-20,0,0
CC(C)/C=C1\CC/C(=C\c2ccc(N(C)C)cc2)C1=O,-31*,18,2,94*,243*
COc1ccc(CC(=O)NCC(c2cccs2)S(=O)(=O)c2ccc(C)cc2)cc1 (stereo not given),·,4,-4,0,9
Nc1nonc1C(=O)NCCNCc1ccccc1F,-3,0,-2,0,-2
COc1cc(OC)cc(C(=O)Nc2ccc3c(c2)N(C2CCCC2)C(=O)c2ccccc2S3)c1,-3,-4,-2,0,7
CC(C)(C)OC(=O)Cc1nnc(-c2nc3ccccc3[nH]2)o1,-33*,-1,4,2,2
CN(C)c1ccc2c(c1)OC(N)=C(C#N)C2c1cccc(F)c1 (stereo not given),-20,-4,-4,21,75*
CN1CCN(NC(=O)Nc2cccc(Cl)c2Cl)CC1,-2,2,-4,3,1
COc1cccc(-c2ccc3c(N)c(C(=O)c4ccc(F)cc4)sc3n2)c1,-10,8,-4,24,150*
COC(=O)c1cc(-c2ccc(C)cc2)c2c(=O)n(C)c(=O)n(C)c2n1,-2,1,-2,1,2
COc1cccc(C(=O)NC2CC3CCC(C2)N3Cc2ccccc2)c1 (stereo not given),-49*,-3,0,0,7
Cc1ccc(C2c3[nH]c4ccccc4c3CCN2C(=O)Nc2ccc(C)c(C)c2)cc1 (stereo not given),-19,3,0,1,0
COc1cc(S(=O)(=O)N2CCCN(C)CC2)ccc1NC(C)=O,-15,30*,-5,0,3
O=[N+]([O-])c1cc(C(F)(F)F)ccc1Oc1cccnc1[N+](=O)[O-],-81*,-1,-9,0,0
O=C(c1ccc(COc2ccc(Cl)cc2)o1)N1CCN(Cc2ccc3c(c2)OCO3)CC1,-43*,-7,-11,2,11
COc1ccccc1NC(=O)NCCCN1CCN(c2cccc(Cl)c2)CC1,-69*,5,-5,0,10
CNC(=S)N/N=C(\C)c1ccc(-n2ccnc2)cc1,-9,8,-4,-1,0
O=C1/C(=C/c2ccccc2)SC(=S)N1C1CCS(=O)(=O)C1 (stereo not given),-46*,-2,-11,0,10
COC(=O)c1ccccc1NC(=O)Cn1c(=O)n(CCCC(=O)NCc2ccccc2OC)c(=O)c2ccccc21,-6,-3,-1,0,-2
